Assay outcomes (PubChem BioAssay)
The list is not random: actives were taken first. Their share in the collection is about 3.8%.
HepG2 viability – kills HepG2 cells in TGF-b inhibitor counter-screen. HepG2 CAGA-GFP viability, ATP luminescence, 18 h. Potency, µM (doses to about 46.1 µM), without a hit: top-dose activity change, negative = cytotoxicity, hits mostly cytotoxic. 410,000 compounds, 0.76% hits. AID 588856
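CellTiter-Glo luminescence gave cytotoxicity after 18 hours at 37 degrees C. The cells were HepG2 CAGA-GFP in 1% FBS DMEM, stimulated with 500 pg/mL TGF-beta after compound addition. %Activity was normalised to no-cell wells (complete cell-killing) and DMSO (no toxicity), and curves were fitted and classified.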
TGFb inhibitor – inhibitors of TGF-b signaling; 410,000 compounds, 1.2% hits; Potency, µM (titrated, usually from 46.1 µM), for the others: at the highest dose activity, negative = inhibition, most hits filed as inhibitors; HepG2 CAGA-GFP TGF-b/SMAD3 reporter, GFP fluorescence, 18 h; TGF-beta stimulated, 500 pg/mL final; note: % is set by controls: 0 for no effect and ±100 for the full control effect; nearly all actives have a fitted effect of over 65% in size
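Using HEPG2 CAGA-GFP reporter cells at 1000 cells/well, we pinned test compounds, stimulated with recombinant TGF-beta (500 pg/mL final) and measured total well GFP after 18 h.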
A549 tox-1 – kills or reduces viability of A549 cells in Nrf2 counter-screen | A549 ARE-Fluc cells, CellTiter-Fluor viability, 18-24 h | Potency, µM (doses to about 46 µM), inactives show at the highest dose activity change, negative = cytotoxicity, most hits filed as inhibitors | 390,000 compounds, 0.16% hits | AID 504648; note: % is set by controls: 0 for no effect and ±100 for the full control effect
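A549 ARE_Fluc cells in 5% FBS OPTI-MEM were exposed to compounds in concentration-response for 18-24 h at 37 deg C. Viability was read by CellTiter-Fluor fluorescence (Ex 405/Em 525) after 30 min, before the luciferase read.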
ATXN viability – cell viability loss in ATXN counter-screen; 400,000 compounds, 0.49% hits; Potency, µM (doses to about 56.7 µM), most hits filed as cytotoxic; S2 cells (HEK-293 line with an ATXN2-luciferase reporter) viability, CellTiter-Fluor protease fluorescence, 24 h; note: nearly all actives have a fitted effect of over 40% in size
ATXN2 expr inh – ATXN2 expression inhibition; HEK-293 ATXN2-luciferase reporter, luminescence, 24 h; Potency, µM (series often up to 57 µM), inactives show at the highest dose activity change, negative = inhibition, hits mostly inhibitors; 360,000 compounds, 0.72% hits; AID 1745845; note: % is set by controls: 0 for no effect and ±100 for the full control effect; nearly all actives have a fitted effect of over 55% in size
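ATXN2-luciferase reporter cells (luciferase flanked by upstream and downstream ATXN2 gene portions) were treated 24 h at 37 °C with compounds at up to 57 uM. SteadyGlo luminescence gave expression; GF-AFC fluorescence gave viability.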
Nrf2 inh – inhibitors of Nrf2 signaling. 360,000 compounds, 2.1% hits. AID 504444. A549 ARE-Fluc reporter, luciferase luminescence, 18-24 h. Potency, µM (doses to about 46 µM), for inactives: at the top dose activity change, negative = inhibition, most hits filed as inhibitors; note: % is set by controls: 0 for no effect and ±100 for the full control effect; nearly all actives have a fitted effect of over 60% in size
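Cells were seeded and rested 2 h, then exposed to compounds for 18-24 h. CellTiter-Fluor was read first as a viability measure. BugLite was added 15 min before the final luminescent read of ARE-luciferase activity in A549 cells.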
FLuc enzyme inh – counter-screen for Nrf2 inhibitors: firefly luciferase enzyme inhibition; shares compounds with Nrf2 inh; AID 720522; Potency, µM (doses to about 57.5 µM), inactives show at the highest dose activity change, negative = inhibition, hits mostly inhibitors; purified firefly luciferase, luminescence inhibition; 1,400 compounds, 4% hits; note: % is set by controls: 0 for no effect and ±100 for the full control effect; nearly all actives have a fitted effect of over 65% in size
Target sequence (P08659 whole entry, looked up): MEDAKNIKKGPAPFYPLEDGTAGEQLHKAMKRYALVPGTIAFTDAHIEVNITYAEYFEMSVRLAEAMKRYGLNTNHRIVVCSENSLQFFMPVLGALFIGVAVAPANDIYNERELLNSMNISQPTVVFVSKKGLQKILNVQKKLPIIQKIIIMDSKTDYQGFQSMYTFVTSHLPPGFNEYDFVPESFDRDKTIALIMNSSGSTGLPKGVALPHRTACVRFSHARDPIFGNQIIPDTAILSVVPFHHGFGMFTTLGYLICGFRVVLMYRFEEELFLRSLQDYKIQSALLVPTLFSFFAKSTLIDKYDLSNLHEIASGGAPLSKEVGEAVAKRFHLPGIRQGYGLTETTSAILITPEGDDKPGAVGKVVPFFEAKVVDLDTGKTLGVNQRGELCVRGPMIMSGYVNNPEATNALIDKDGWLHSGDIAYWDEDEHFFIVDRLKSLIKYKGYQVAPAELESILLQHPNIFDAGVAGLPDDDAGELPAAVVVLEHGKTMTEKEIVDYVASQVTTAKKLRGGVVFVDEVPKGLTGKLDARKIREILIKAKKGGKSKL
A549 tox-2 – A549 cytotoxicity, Nrf2 inhibitor counterscreen; shares compounds with Nrf2 inh; Potency, µM (titrated, usually from 46.1 µM), for inactives: at the highest dose activity change, negative = cytotoxicity, hits mostly inhibitors; A549 ARE-Fluc cells, cytotoxicity counterscreen; 1,400 compounds, 2% hits;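 note: cells exposed to compounds for 18 to 24 hours; % is set by controls: 0 for no effect and ±100 for the full control effect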
ARE-Fluc inh – reduces Nrf2 ARE reporter signal in A549 cells; shares compounds with Nrf2 inh; Potency, µM (titrated, usually from 46.1 µM), without a hit: at the top dose activity change, negative = inhibition, usual class: inhibitors; 1,400 compounds, 74% hits; A549 ARE-firefly luciferase reporter, luminescence; note: % is set by controls: 0 for no effect and ±100 for the full control effect; nearly all actives have a fitted effect of over 65% in size
The depositor's hits bear a star; i = inactive; ? = inconclusive; . = no result shown; ! = a repeat was not active; [ ] = another dose, or the depositor's remark. Calls come from the whole dose curve; as a rule, active = well fitted curve in the direction sought with a large enough effect; inconclusive = small, poorly fitted or top-dose-only effect, or another doubt; inactive = no such curve, though single readings can be large; an effect the other way counts as inactive or inconclusive. Potency is the fitted concentration of half-maximal effect.

SMILES | HepG2 viability | TGFb inhibitor | A549 tox-1 | ATXN viability | ATXN2 expr inh | Nrf2 inh | others
COc1ccc2cc3cc(C(=O)Nc4ccccc4N4CCN(C)CC4)oc3nc2c1 | 10µM* | -8.9% | -7.5% | . | ? | -16.6%
COc1ccc(S(=O)(=O)N2CCCCCC2)cc1C(=O)N(C)Cc1c(F)cccc1Cl | -3.9% | -3.0% | -1.4% | i | 4.4% | -6.9%
Cc1ccc(NC(=O)c2cccnc2C(=O)O)nc1 | -8.7% | 0.0% | -10.1% | i | 16.4% | 7.0%
O=C1CC(N2CCN(C3CC(=O)N(CCc4ccccc4)C3=O)CC2)C(=O)N1CCc1ccccc1 (centres undefined) | 10.7% | 15.9% | 12.5% | i | -15.0% | -1.2%
Cc1cccc(N2CCN(C(=O)C3CCC(CNS(=O)(=O)c4cccs4)CC3)CC2)c1C (centres undefined) | -7.3% | -24.9% | -20.5% | ? | ? | 6.51µM* | FLuc enzyme inh=0.3%;A549 tox-2=-17.2%;ARE-Fluc inh=8.2µM*
O=C(COc1ccc(S(=O)(=O)NC2CCCCC2)cc1)N1CCN(c2cccc(Cl)c2)CC1 | -16.8% | ? | ? | i | -20.3% | 5.8µM* | FLuc enzyme inh=-1.3%;A549 tox-2=-17.3%;ARE-Fluc inh=9.2µM*
CC(C)CC(=O)N1CCN(S(=O)(=O)c2ccc(C3CCCCC3)cc2)CC1 | -26.5% | -18.0% | -16.2% | i | -27.3% | 8.2µM* | FLuc enzyme inh=1.5%;A549 tox-2=-4.9%;ARE-Fluc inh=?
CCOC(=O)c1cc2c(=O)n3ccccc3nc2n(CCOC)c1=NC(=O)c1c(-c2c(F)cccc2Cl)noc1C | -3.5% | 20.2% | -19.9% | i | -22.2% | 6.51µM*! | FLuc enzyme inh=0.1%;A549 tox-2=-17.3%;ARE-Fluc inh=?
CS(=O)(=O)c1ccc(Nc2nc(C(N)COCc3ccccc3)cs2)cc1 (centres undefined) | -2.1% | -33.9% | . | i | 5.6% | .
Cc1ccc(N(Cc2cccs2)C(=O)c2ccc(OC(C)C)cc2)cc1 | -50.0% | -16.7% | 0.6% | . | . | ?
C[C@H](CO)N1C[C@H](C)[C@@H](CN(C)Cc2ccccc2)Oc2c(NC(=O)C3CCCCC3)cccc2C1=O | -9.6% | ? | -21.4% | 20µM* | ? | ?
Cc1ccc(-n2nc3c(=O)n(C(C)C(=O)NCc4ccc(OC(C)C)cc4)nc(C)c3c2C)cc1 (centres undefined) | -36.0% | ? | -3.7% | . | . | 1.84µM* | FLuc enzyme inh=1.5%;A549 tox-2=-11.3%;ARE-Fluc inh=8.2µM*
COc1ccc(S(=O)(=O)Nc2ccc(Cc3ccncc3)cc2)cc1OC | -7.5% | -12.6% | -17.2% | i | -18.6% | 6.51µM* | FLuc enzyme inh=1.8%;A549 tox-2=3.9%;ARE-Fluc inh=?
Cc1cc(O)c2c(c1O)C(=O)[C@]13C(=C2O)C(=O)[C@@H]2[C@@H](O)[C@H]1[C@@H]1[C@H](O)[C@H]3C(=O)C3=C(O)c4c(O)cc(C)c(O)c4C(=O)[C@]312 | -25.9% | ? | ? | ? | ? | 0.366µM* | FLuc enzyme inh=?;A549 tox-2=?;ARE-Fluc inh=1.16µM*
NC(=S)N/N=C/c1ccc(C(F)(F)F)cc1 | -22.1% | -29.4% | -2.5% | i | -27.5% | ?
C/C(=N\NC(N)=S)c1ccccc1 | -3.8% | -29.1% | -8.0% | i | -15.8% | 2.5%
CCc1ccc(O)c(C(=O)c2cnc3cc(-c4ccc(C)cc4)nn3c2)c1 | 3.7% | -6.9% | -5.8% | ? | 2.8% | 11.4%
COc1cc(OC)nc(Nc2nc(C(N)Cc3ccccc3)cs2)n1 (centres undefined) | -62.5% | ? | . | i | -9.8% | .
Cc1ccc(S(=O)(=O)N2CCc3ccccc3CC2)cc1 | -17.4% | -20.1% | -1.8% | i | ? | 8.2µM* | FLuc enzyme inh=2.8%;A549 tox-2=-1.7%;ARE-Fluc inh=4.11µM*
C[C@@H]1CCCCCCCCC(=O)OCCN(C(=O)OC(C)(C)C)[C@H](C)CCCCCCCCC(=O)OCCN1C(=O)OC(C)(C)C | 11.5% | 14.9% | ? | i | 0.4% | ?
COc1ccc(-c2nc(CSCC(=O)N3CCN(c4cc(Cl)ccc4C)CC3)c(C)o2)cc1 | -33.5% | 17.8µM* | -16.8% | . | . | 7.31µM* | FLuc enzyme inh=?;A549 tox-2=?;ARE-Fluc inh=11.6µM*
C[C@@H]1C[C@H]2[C@@H]3CCC4=CC(=O)C=C[C@]4(C)[C@@]3(F)C(O)C[C@]2(C)[C@@]1(O)C(=O)CO (some centres undefined) | 5.4% | 5.6% | -1.5% | . | . | 0.0052µM* | FLuc enzyme inh=0.3%;A549 tox-2=-3.4%;ARE-Fluc inh=0.0065µM*
Oc1cc(CNC2CCCCC2)c(O)cc1CNC1CCCCC1 | -7.5% | -1.7% | -1.5% | ? | -6.5% | 2.1%
C=CCn1c(NCCc2ccccc2)nc2c1c(=O)n(C)c(=O)n2C | -42.3% | -23.7% | -8.7% | i | ? | 9.2µM* | FLuc enzyme inh=1.9%;A549 tox-2=4.1%
OCCNc1nc(Nc2ccccc2)nc2ccccc12 | -5.4% | ? | -2.0% | i | -11.7% | -22.7%
SMILES | HepG2 viability | TGFb inhibitor | A549 tox-1 | ATXN viability | ATXN2 expr inh | Nrf2 inh | others
Cc1ccc(NC(=O)CCC(=O)OCc2ccc(Br)cc2)cc1 | -10.0% | -6.1% | 1.1% | i | -10.7% | -4.6%
O=C(NC1CC2CCCC(C1)N2C(=O)Nc1ccc(F)cc1)c1ccccc1 (centres undefined) | 5.8% | 11.7% | 0.0% | i | -4.6% | -3.9%
Cn1ncc2c(Nc3ccc(O)cc3)nc(Cl)nc21 | 9.5% | 3.0% | -3.1% | i | 1.0% | -14.4%
Cc1ccccc1C(=O)N1CCc2cc(-c3nc(NC(=O)Cc4ccc5c(c4)OCO5)sc3C)ccc21 | -24.6% | ? | -8.9% | i | ? | 4.61µM* | FLuc enzyme inh=-16.0%;A549 tox-2=-9.0%;ARE-Fluc inh=5.8µM*
COc1cccc(C2c3c(ncn(-c4ccc(C#N)cc4)c3=N)Oc3ccc4ccccc4c32)c1 (centres undefined) | . | . | -10.0% | . | . | -23.2%
O=C(NCCc1nc(-c2ccccc2)cs1)c1ccc(Br)cc1 | -2.4% | -16.9% | -0.6% | i | -25.3% | ?
COc1ccc(C(C(=O)NC2CCCCC2)N(C(=O)CCl)c2ccc(OC)cc2)cc1 (centres undefined) | -22.6% | ? | -23.4% | 3.98µM* | 3.55µM* | ?
COc1ncccc1C(=O)N1CCCC(N2CCN(c3cccc(Cl)c3)CC2)C1 (centres undefined) | -5.8% | -23.9% | 3.8% | i | -25.5% | 8.2µM* | FLuc enzyme inh=-1.3%;A549 tox-2=0.9%;ARE-Fluc inh=?
COc1ccccc1OC(C)C(=O)N1CCC(c2nc3ccccc3s2)CC1 (centres undefined) | 3.5% | ? | -4.3% | i | -26.7% | -14.7%
COc1cc(C(=O)Nc2ccc(N3CCOCC3)cc2)ccc1OCc1c(C)noc1C | -16.2% | 4.6% | -4.3% | i | 6.2% | 0.5%
COc1ccc(-c2nc(CSCC(=O)N3CCN(c4ccc(OC)cc4)CC3)c(C)o2)cc1 | -13.7% | ? | -10.9% | . | . | 4.61µM* | FLuc enzyme inh=-13.8%;A549 tox-2=-19.2%;ARE-Fluc inh=9.2µM*
COc1ccc(CCNc2c(C)c(C)nc3ncnn23)cc1 | -32.6% | -49.4% | ? | i | -31.9% | 1.03µM* | FLuc enzyme inh=0.4%;A549 tox-2=-22.1%;ARE-Fluc inh=2.06µM*
